# ChEMBL document CHEMBL3988442, “University of Dundee, Small-Polar-MMV Screening Library” (2021)
# For some assays here: Measured potencies and affinities stand elsewhere.
# Columns and labels:
# Parameters in all cases: scale not given: direction of the effect not stated beside the values
# [1] = molecular target: Protein translocase subunit SecA (Escherichia coli (strain K12)) (UniProt P10408); experiment: Assay to Identify E. coli SecA ATPase Inhibitors; assay type: functional; conditions: 30 µM
# Protein translocase subunit SecA (Escherichia coli (strain K12)), sequence (P10408 whole entry): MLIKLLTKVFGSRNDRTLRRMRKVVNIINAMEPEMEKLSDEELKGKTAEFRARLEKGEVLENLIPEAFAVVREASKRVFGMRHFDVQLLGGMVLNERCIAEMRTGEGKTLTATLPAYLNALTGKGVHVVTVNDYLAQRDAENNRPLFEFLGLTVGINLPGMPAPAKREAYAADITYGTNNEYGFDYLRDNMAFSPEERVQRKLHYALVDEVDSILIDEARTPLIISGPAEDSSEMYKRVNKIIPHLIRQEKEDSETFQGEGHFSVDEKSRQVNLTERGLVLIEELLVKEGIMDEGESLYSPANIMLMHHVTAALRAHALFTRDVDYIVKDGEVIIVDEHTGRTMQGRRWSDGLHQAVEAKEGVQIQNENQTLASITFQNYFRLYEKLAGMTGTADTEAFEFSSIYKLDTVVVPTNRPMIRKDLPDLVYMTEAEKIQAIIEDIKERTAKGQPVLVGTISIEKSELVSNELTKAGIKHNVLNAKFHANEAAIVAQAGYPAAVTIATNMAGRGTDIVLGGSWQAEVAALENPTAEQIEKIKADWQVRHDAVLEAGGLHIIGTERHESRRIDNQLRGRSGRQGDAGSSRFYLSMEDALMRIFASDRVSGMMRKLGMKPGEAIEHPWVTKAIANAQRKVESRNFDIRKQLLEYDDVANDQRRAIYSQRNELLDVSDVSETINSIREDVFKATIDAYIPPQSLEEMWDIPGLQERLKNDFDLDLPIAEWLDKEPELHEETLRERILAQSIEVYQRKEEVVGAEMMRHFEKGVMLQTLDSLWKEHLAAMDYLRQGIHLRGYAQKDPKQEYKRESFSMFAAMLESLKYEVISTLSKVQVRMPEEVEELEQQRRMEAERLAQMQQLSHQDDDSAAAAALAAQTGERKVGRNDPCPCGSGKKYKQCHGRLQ
# [2] = molecular target: T1, Ubiquitin-activating enzyme e1, putative (Leishmania donovani (strain BPK282A1)) (UniProt E9BSI1); experiment: Leishmania donovani Ubiquitin Activating Enzyme (LdE1); assay type: functional; conditions: 30 µM
# T1 sequence (whole entry): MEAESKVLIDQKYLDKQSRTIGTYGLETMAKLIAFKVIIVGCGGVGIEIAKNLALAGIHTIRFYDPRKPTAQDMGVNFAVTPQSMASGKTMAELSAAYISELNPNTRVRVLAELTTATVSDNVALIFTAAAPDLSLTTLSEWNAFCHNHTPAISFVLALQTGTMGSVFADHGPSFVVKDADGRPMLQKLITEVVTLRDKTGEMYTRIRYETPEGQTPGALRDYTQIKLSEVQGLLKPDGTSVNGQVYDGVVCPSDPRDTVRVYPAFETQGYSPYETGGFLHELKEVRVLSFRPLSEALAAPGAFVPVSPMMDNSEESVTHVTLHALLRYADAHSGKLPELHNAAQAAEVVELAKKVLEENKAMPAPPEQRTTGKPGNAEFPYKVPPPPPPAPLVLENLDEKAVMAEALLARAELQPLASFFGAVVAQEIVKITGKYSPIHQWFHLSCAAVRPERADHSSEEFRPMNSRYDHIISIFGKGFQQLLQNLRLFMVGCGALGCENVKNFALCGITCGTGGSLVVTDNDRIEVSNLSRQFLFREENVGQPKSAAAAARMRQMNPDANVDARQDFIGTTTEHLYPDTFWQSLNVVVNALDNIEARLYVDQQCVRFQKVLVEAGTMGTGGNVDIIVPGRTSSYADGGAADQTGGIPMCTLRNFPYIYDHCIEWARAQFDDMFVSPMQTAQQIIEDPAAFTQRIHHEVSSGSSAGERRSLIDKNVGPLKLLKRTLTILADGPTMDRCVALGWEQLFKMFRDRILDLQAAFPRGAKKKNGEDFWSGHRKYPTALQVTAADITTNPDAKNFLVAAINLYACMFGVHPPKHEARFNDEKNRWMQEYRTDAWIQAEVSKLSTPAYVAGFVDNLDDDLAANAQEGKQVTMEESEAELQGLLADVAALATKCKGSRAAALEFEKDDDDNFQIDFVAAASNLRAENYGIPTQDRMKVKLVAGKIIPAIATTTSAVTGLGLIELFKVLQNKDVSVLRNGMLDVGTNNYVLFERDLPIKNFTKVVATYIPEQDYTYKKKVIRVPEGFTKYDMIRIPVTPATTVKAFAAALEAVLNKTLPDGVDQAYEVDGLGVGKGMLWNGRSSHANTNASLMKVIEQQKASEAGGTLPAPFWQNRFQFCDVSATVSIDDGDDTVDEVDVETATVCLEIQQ
# [3] = molecular target: AMP-activated protein kinase, AMPK (Homo sapiens) (UniProt P54646+O43741+P54619+Q9UGJ0+Q9Y478+Q13131+Q9UGI9); experiment: AMP-dependent Kinase enzyme assay. An in vitro enzyme assay that detects ADP turnover that is directly proportional to AMPK activity. This uses naive AMPK that is activated during the assay with MK-8722; assay type: functional; conditions: 30 µM
# [4] = molecular target: Sialic acid-binding Ig-like lectin 9 (Homo sapiens) (UniProt Q9Y336); experiment: Hs-Siglec9 ALPHAscreen SOP 20170721; conditions: 10 µM
# Sialic acid-binding Ig-like lectin 9 (Homo sapiens), sequence (Q9Y336 whole entry): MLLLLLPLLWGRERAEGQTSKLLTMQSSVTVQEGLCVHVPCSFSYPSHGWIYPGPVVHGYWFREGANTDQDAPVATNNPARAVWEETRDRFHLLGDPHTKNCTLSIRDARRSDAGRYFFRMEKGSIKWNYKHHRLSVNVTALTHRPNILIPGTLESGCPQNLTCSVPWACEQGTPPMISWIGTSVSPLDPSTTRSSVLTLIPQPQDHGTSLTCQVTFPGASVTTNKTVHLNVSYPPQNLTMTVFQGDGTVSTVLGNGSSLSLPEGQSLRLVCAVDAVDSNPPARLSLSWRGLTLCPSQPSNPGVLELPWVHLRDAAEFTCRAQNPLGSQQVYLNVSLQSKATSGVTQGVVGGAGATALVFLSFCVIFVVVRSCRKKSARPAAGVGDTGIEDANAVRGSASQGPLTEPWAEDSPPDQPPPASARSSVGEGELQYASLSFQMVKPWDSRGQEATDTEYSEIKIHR
# Trypanosoma cruzi = experiment: Trypanosoma cruzi phosphomannomutase and mannose-1-phosphate guanylyltransferase assay; assay type: functional; conditions: 10 µM
# [5] = molecular target: T2, Arginase-2, mitochondrial (Homo sapiens) (UniProt P78540); experiment: in vitro enzyme assay to detect the production of urea directly proportional to the activity of Arginase II; assay type: functional; conditions: 33.3 µM; note: in the data most compounds retested in dose-response had high values
# T2 sequence (whole entry): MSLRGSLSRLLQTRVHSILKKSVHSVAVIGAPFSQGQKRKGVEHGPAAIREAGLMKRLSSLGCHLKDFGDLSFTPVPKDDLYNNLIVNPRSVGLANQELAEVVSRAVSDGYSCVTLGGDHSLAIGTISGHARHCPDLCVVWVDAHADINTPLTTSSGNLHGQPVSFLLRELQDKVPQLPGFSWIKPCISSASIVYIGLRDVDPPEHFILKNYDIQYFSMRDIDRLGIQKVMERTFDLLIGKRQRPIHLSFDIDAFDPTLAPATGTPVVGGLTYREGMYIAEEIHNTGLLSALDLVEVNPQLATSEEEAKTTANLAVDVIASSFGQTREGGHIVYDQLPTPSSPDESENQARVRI
# [6] = molecular target: T3, Proteasome subunit beta (Trypanosoma cruzi) (UniProt O96673); experiment: Trypanosoma cruzi proteasome chymotrypsin-like activity (TcProtChymo) assay.; note: in the data most compounds retested in dose-response had high values; assay type: functional; conditions: 9.37 µM
# T3 sequence (whole entry): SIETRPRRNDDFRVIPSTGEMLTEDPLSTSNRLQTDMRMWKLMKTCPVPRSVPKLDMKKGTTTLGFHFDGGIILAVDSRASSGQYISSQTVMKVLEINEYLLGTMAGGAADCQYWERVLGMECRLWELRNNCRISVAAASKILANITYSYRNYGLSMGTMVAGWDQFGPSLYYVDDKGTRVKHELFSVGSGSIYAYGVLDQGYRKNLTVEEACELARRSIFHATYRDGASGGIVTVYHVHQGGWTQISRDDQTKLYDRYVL
# Homo sapiens = species: Homo sapiens; experiment: To identify inhibition of the IFN signalling (Jak-Stat) pathway via expression of an eGFP reporter gene under the control of an IFN-stimulated response element (ISRE) containing MxA promoter.; assay type: functional; conditions: 30 µM
# [7] = molecular target: T4, Tyrosyl-tRNA synthetase, putative (Trypanosoma cruzi (strain CL Brener)) (UniProt Q4DSP6); experiment: Trypanosoma cruzi tyrosyl tRNA synthetase (TcYRS) _High Tyrosine SOP; assay type: functional; conditions: 30 µM; note: in the data most compounds retested in dose-response had high values
# T4 sequence (whole entry): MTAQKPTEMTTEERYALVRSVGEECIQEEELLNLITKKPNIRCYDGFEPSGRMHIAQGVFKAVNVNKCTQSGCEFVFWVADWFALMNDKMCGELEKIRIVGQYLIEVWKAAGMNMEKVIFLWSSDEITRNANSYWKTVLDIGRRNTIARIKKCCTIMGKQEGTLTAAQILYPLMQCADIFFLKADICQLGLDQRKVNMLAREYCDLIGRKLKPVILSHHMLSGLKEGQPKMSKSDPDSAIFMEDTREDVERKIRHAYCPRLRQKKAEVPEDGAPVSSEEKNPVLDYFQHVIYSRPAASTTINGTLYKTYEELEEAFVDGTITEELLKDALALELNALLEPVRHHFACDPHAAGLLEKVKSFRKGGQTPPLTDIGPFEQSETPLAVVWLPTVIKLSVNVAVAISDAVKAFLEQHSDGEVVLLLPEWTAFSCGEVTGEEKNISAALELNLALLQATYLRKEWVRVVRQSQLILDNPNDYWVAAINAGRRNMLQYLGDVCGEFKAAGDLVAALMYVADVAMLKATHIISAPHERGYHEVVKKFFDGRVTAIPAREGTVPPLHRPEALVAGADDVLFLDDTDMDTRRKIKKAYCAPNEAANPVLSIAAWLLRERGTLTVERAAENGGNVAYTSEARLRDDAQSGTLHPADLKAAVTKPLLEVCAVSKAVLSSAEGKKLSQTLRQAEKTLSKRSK
# [8] = molecular target: T4, Tyrosyl-tRNA synthetase, putative (Trypanosoma cruzi (strain CL Brener)); experiment: Trypanosoma cruzi tyrosyl tRNA synthetase (TcYRS) SOP; assay type: functional; conditions: 30 µM
# [9] = molecular target: Chromo domain-containing protein 1 (Saccharomyces cerevisiae (strain ATCC 204508 / S288c) (Baker's yeast)) (UniProt P32657); experiment: ScCHD-1 Enzyme Inhibition Assay; assay type: functional; conditions: 30 µM; note: in the data most compounds retested in dose-response had high values
# Chromo domain-containing protein 1 (Saccharomyces cerevisiae (strain ATCC 204508 / S288c) (Baker's yeast)), sequence (P32657 whole entry, the tested form may be a part): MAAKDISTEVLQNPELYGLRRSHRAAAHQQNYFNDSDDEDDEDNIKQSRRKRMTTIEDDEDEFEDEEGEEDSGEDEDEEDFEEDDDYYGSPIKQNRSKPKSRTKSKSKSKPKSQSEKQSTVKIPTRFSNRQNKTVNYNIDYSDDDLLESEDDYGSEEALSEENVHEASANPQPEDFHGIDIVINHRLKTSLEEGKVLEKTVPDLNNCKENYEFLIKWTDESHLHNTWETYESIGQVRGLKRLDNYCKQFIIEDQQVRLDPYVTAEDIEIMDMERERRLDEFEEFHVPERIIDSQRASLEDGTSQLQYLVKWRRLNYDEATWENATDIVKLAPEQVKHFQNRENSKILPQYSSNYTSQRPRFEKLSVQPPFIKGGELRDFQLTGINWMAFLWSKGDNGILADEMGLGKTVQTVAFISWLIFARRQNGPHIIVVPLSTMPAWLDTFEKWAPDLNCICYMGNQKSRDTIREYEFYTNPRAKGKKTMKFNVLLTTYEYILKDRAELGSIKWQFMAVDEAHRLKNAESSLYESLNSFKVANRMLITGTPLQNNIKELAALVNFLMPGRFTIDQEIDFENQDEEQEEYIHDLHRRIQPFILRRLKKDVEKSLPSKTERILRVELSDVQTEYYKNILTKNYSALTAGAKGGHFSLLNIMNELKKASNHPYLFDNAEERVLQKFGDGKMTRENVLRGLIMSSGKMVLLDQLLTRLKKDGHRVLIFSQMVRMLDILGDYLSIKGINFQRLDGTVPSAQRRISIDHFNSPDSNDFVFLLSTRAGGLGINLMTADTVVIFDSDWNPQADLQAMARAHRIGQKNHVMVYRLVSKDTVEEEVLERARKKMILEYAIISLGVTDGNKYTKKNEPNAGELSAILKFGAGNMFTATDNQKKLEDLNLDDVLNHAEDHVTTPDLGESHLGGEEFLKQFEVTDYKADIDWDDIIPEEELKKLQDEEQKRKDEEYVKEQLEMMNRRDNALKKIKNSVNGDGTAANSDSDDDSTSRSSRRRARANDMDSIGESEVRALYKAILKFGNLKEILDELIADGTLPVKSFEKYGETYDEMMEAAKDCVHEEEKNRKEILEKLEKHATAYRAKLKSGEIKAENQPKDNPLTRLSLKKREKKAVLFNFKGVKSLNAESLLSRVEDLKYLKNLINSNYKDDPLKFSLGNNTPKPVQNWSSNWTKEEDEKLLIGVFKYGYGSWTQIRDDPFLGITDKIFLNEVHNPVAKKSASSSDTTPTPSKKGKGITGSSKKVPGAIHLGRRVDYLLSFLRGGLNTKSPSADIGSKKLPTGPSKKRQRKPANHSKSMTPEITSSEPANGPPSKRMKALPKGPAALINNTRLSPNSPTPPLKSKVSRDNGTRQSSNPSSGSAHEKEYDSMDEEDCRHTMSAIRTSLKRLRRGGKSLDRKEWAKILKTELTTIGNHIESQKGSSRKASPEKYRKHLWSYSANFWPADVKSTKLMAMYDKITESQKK
SMILES,Percent Effect [1] [%],Percent Effect [2] [%],Percent Effect [3] [%],Percent Effect [4] [%],Percent Effect (Trypanosoma cruzi) [%],Percent Effect [5] [%],Percent Effect [6] [%],Percent Effect (Homo sapiens) [%],Percent Effect [7] [%],Percent Effect [8] [%],Percent Effect [9] [%]
Cc1cccnc1CN1CCC(c2nnc(Cn3cccn3)n2C)CC1,-4.04,1.39,0.385,-7.79,-3.98,2.21,8.95,-6.28,3.16,10.3,-2.58
CC(=O)N1CCC(c2nccnc2Oc2ccccc2)CC1,-6.13,4.05,4.17,-0.964,-6.32,-3.02,4.06,13.5,2.15,1.3,11.4
Cn1ccnc1CN1CC[C@@H](NS(C)(=O)=O)[C@@H]1Cc1cccnc1,-2.5,8.11,-0.0396,-7.99,-6.35,-2.23,18.6,11.3,2.16,10.3,-5.81
CCS(=O)(=O)N1CCOC2(CCCN(c3ccc(C)nn3)C2)C1 (configuration not stated),-0.413,2.67,3.56,2.28,-1.35,-48.9,6.67,-5.88,-1.04,-2.5,0.0361
Cc1noc(C)c1-c1cncc(C2CCCN2Cc2cncnc2)n1 (configuration not stated),-2.17,2.67,6.8,-2.83,-3.54,1.63,5.55,18.2,4.25,8.97,-6.34
CC(=O)N1CCC(C(=O)NCCN2CCC(C)CC2)CC1,-1.98,9.72,11.4,-1.43,-3.6,4.86,18.1,-2.5,4.21,5.13,-3.45
CCN1CCN(C(=O)c2cnn(-c3ccccc3Cl)c2)CC1,-4.44,5.41,-8.79,9.91,-2.36,-1.6,1.62,10.3,10.3,13.6,-7.79
NC(=O)C1CCN(C(=O)CCn2ccc3cc(Br)ccc32)CC1,-0.921,4.17,-4.65,21.5,2.43,14.6,2.63,-3.52,3.16,2.56,-4.07
Cc1nc(C)n(CC2CCCN(CCNC(=O)OC(C)(C)C)C2)n1 (configuration not stated),-0.765,2.6,5.46,11.6,1.67,5.26,5.9,9.69,2.86,0,-4.66
CNC(=O)c1nc2c(s1)CCN(C(=O)c1cccnc1)CC2,2.24,0,4.01,3.91,-3.67,-50.4,3.42,3.61,3.12,5,-2.25
O=C(NCCc1cccs1)[C@H]1CO[C@H]2CCNC[C@H]2C1,0.545,13.5,0.0792,-4.42,-4.99,6.05,19.4,12.4,1.08,10.3,-2.47
Cc1ccc(CNS(=O)(=O)CC2=NC(=O)n3cccc3C2=O)cc1,0.952,-9.33,7.77,4.14,-1.77,-4.4,7.21,-19.8,-2.12,0,2.54
Cc1nc(-c2ccco2)ccc1C(=O)N1CCCC1Cn1cccn1 (configuration not stated),-2.79,1.27,3.11,2.49,-0.513,3.66,13.4,7.74,4.17,0,-8.65
CCN(CC1CN(Cc2ncc(C)o2)CCO1)c1cccnn1 (configuration not stated),-4.91,-2.67,-8.97,2.4,5.16,2.6,12.2,12,7.1,6.17,-0.756
Cn1cc(C(=O)NC2CCN(C(=O)NCCSC(F)(F)F)CC2)cn1,-1.89,13.9,2.72,2.15,-1.13,-0.215,13,8.82,9.38,17.7,-19.9
Cn1cc(C2CCCN2Cc2csc(C(C)(C)C)n2)cn1 (configuration not stated),-8.01,12.7,-5.07,14.2,6.33,-5.32,4.01,-16.1,8.37,16.5,-9.19
CCn1nc(CC(C)C)cc1C(=O)NCCCOC,-2.12,6.94,0.357,4.91,0.291,4.86,15.8,3.12,5.26,7.69,0.96
Cc1ncc(CNCC2CCCN2c2cccnn2)s1 (configuration not stated),0.235,8.86,-1.3,-1.84,3.79,5.38,15.9,22.7,9.38,12.7,-17.8
CO[C@H]1CCN(S(=O)(=O)c2cn(C)cn2)[C@H]1Cc1cnn(C)c1,-4.55,2.67,1.72,2.33,-2.51,-52.9,6.15,1.21,-4.17,-25,-4.77
Cc1nccc(CNC(=O)NCCOc2ccc(F)c(F)c2)n1,-4.87,0,-0.557,27.5,4.25,-1.43,14.8,8.46,4.76,9.76,-9.47
O=C(NCC1OCCc2cn(CC3CC3)nc21)c1ccsc1 (configuration not stated),-5.87,18.2,2.23,-1.55,3.65,1.94,12.2,8.57,2.12,14.1,-7.27
CCOC(CC)C(=O)NCc1ccnc(Oc2ccc(F)cc2)c1 (configuration not stated),-0.936,-2.7,-2.91,0.458,-3.28,4.29,11,9.46,7.94,12.2,-1.51
